In the library only some 0.5% were active in any assay of this set; here they are far more common.
E coli growth-1: bacterial growth inhibition, counter-screen for AddAB inhibitors. E. coli V3065 growth, OD600 absorbance, 18 h. inhibition, % at 11.9 µM. actives 0.27% (n = 330,000). AID 449728;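 active = inhibition above the campaign's mean inhibition across all tested compounds plus 3 SD, cut at about 9.9% in these data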;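 note: uninfected addAB+ strain grown without phage in ampicillin broth; 0% = DMSO wells and 100% = ciprofloxacin 0.95 µg/ml wells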
AddAB inh: less growth of phage-infected E. coli with AddAB; E. coli expressing H. pylori AddAB, absorbance growth; actives 0.29% (n = 330,000); inhibition, % at 11.9 µM; AID 435030; in the data active = inhibition above about 12%;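 note: 0% = vehicle wells of infected cells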
E coli growth-2: E. coli growth inhibition. Escherichia coli growth, OD600, 23 h; stronger effect = lower value. AID 1053175. actives 0.21% (n = 330,000). OD600 absorbance (concentration not given with the values);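 active = OD600 absorbance below the run mean of sample wells minus 3.6 SD, in any replicate, cut at about 0.56 in these data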
phage Ecoli inh: E. coli growth loss with phage present; growth absorbance; inhibition, % at 11.9 µM; actives 0.26% (n = 360,000); AID 651602; in the data active = inhibition above about 11%
Tat transport: blocks Tat-dependent protein export in E. coli; E. coli MC4100 TorA-mCherry Tat export, fluorescence; inhibition, % at 10 µM; actives 0.036% (n = 340,000); AID 488895;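 active = mean replicate inhibition at least 50% and at least half of replicates individually reaching 50%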;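 note: exported cargo escapes ClpAP degradation while cytoplasmic cargo is degraded and loses fluorescence; 0% = median of neutral control wells and 100% = median of NaSCN control wells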
Numbers without * were called inactive; . = no result given.

SMILES | E coli growth-1 | AddAB inh | E coli growth-2 | phage Ecoli inh | Tat transport
CC[n+]1c(/C=C2\Sc3ccccc3N2C)ccc2cccc(C)c21 | . | . | 0.33* | 2 | 11
Cc1nnc(SCC2=C(C(=O)O)N3C(=O)C(NC(=O)COc4ccc(F)cc4)C3SC2)s1 (stereo not drawn) | -3 | 1 | 0.55* | 3 | -2
Cc1noc(NS(=O)(=O)c2ccc(NC(=O)CCn3c(=O)oc4ccccc43)cc2)c1C | 10* | 11 | 0.76 | 11 | -15
CCN1C(=O)C2C(c3ccc(-c4ccc(F)cc4)c(OC)c3)N[C@@](C)(C(=O)OC)C2C1=O (stereo partly drawn) | . | . | 0.72 | . | .
CCn1cc(C(=O)NC2CCCCC2C)c(=O)c2ccc(C)nc21 (stereo not drawn) | 2 | 7 | 0.059* | 2 | 2
Cc1ccc(/C=N/NC(=O)CSc2nnc(-c3ccc(Cl)cc3)n2-c2ccc(Cl)cc2)o1 | 13* | 7 | . | 11 | -1
O=C(NN=Cc1cc(Br)ccc1O)C(=O)Nc1ccccc1OC(F)(F)C(F)F | . | . | 0.74 | . | .
O=C1C2C3C=CC(C4CC34)C2C(=O)N1/N=C/c1ccc([N+](=O)[O-])o1 (stereo not drawn) | 3 | 7 | . | 7 | -4
Cc1cccc(N2C(=O)Cc3ccccc3C2=O)c1 | 0 | 0 | 0.53* | 0 | -6
NC1=NC[C@@H](CC2CCCCC2)N1CCc1cc(C(F)(F)F)cc(C(F)(F)F)c1 | -1 | -2 | 0.062* | . | -5
CCC(=O)NC(c1ccco1)c1cc(Cl)c2cccnc2c1OC (stereo not drawn) | -1 | 0 | 0.68 | 1 | -20
C=Cn1cc[n+](CC(=O)c2ccc(-c3ccccc3)cc2)c1 | 13* | 11 | 0.68 | 6 | 2
Cc1c(Cl)cccc1NC(=S)NCc1ccc(F)cc1 | 1 | 4 | 0.68 | 5 | -1
CCOc1ccc(C=NNC(=O)Cn2ccnc2C)cc1 | . | . | 0.7 | . | .
c1ccc2c(c1)CCC2=NNc1nc2ccccc2[nH]1 | . | . | 0.46* | . | .
C#CCCc1cocc1C=[N+]([O-])c1ccc(C(=O)OCC)cc1 | . | . | 0.7 | . | .
Cc1cc(C)c(OCC(=O)NN=Cc2ccc3c(c2)OCO3)c(C)c1 | . | . | 0.66 | . | .
O=C(Nc1cccnc1)Nc1ccccc1Cl | 0 | 0 | 0.7 | 4 | -7
NC(=S)n1[nH]c(-c2ccc([N+](=O)[O-])cc2)c(N=Nc2ccc(O)cc2)c1=O | 17* | 11 | 0.7 | 5 | -8
CCN1/C(=C/c2ccc3ccccc3[n+]2CC)C=Cc2ccccc21 | 11* | 10 | . | 12* | -15
CN(C)c1ccc(-c2cc(C3C4C=CCC[C@@]4(C)C(=O)N3Cc3ccccc3)ccc2F)cc1 (stereo partly drawn) | . | . | 0.67 | . | .
Cc1nc2ccccn2c1C(=O)NN=Cc1ccc([N+](=O)[O-])o1 | . | . | 0.52* | . | .
Cc1cccc(NN=Cc2ccncc2)c1 | . | . | 0.65 | . | .
O=C(Nc1cccnc1)c1ccco1 | 0 | 1 | 0.65 | 0 | -8
O=C1OCC(CO)(CO)N=C1NNc1ccc(Cl)c(Cl)c1 | -1 | 1 | 0.18* | 7 | 1
SMILES | E coli growth-1 | AddAB inh | E coli growth-2 | phage Ecoli inh | Tat transport
O=C(NCc1ccccc1)c1cc(S(=O)(=O)N2CCCCC2)ccc1N1CCOCC1 | 3 | 0 | 0.44* | 2 | -3
COc1ccc(/C=N\NC(=S)SCN2C(=O)C3CCC(C)(C2=O)C3(C)C)cc1 (stereo not drawn) | 11* | 8 | . | 4 | -6
O=C(COc1c(Br)cc(Br)c2cccnc12)N1CCc2ccccc2C1 | -9 | -3 | 0.44* | . | 3
CCCC(CN1CCCC1CN1C(N)=NCC1Cc1ccccc1)N1CC(Cc2ccccc2)N(CCc2ccc(Cl)c(Cl)c2)C1=N (stereo not drawn) | . | . | 0.061* | . | .
O=C(Cn1c(CO)nc2ccccc21)NCCc1ccc(F)cc1 | 10* | 10 | 0.69 | 4 | 2
C[n+]1ccc(/C=C/c2ccccc2O)c2ccccc21 | 0 | 1 | 0.66 | 1 | -1
CNS(=O)(=O)c1cccc(C(=O)OCC(=O)Nc2cc(F)ccc2F)c1 | 11* | 3 | 0.7 | 0 | -12
S=C(NCc1ccccc1)NCc1cccc(CNC(=S)NCc2ccccc2)c1 | 10* | 10 | 0.72 | 7 | -4
Cc1cccc(Nc2nc(NCc3ccco3)c3ccccc3n2)c1 | 5 | 2 | 0.43* | 4 | -13
Cc1nnc(SCC2=C(C(=O)O)N3C(=O)C(NC(=O)Cn4ncc(Cl)c4C)C3SC2)s1 (stereo not drawn) | 1 | -1 | 0.44* | 4 | 7
Nc1nc(Cl)nc2c1ncn2C1CCC(CO)O1 (stereo not drawn) | . | . | . | 3 | .
O=C(NN=Cc1cccc(OC(=O)c2cccc(Br)c2)c1)c1cccnc1 | . | . | 0.71 | . | .
COc1cc(C=CCO)cc(OC)c1OC1OC(CO)C(O)C(O)C1O (stereo not drawn) | . | . | 0.66 | . | .
O=C(CCN1CCCCC1)NNC(=S)NC(=O)c1ccc(Br)cc1 | -1 | 0 | 0.6 | -3 | -1
CC1CN(C(C)CO)C(=O)c2cccc(NC(=O)C3CC3)c2OC1CN(C)S(C)(=O)=O (stereo not drawn) | . | . | 0.67 | . | .
O=[N+]([O-])c1ccc(C=NNS(=O)(=O)c2ccc(Cl)cc2)o1 | . | . | 0.5 | . | .
NC(=O)c1oc2ccccc2c1NC(=O)c1ccc(F)cc1 | 0 | -1 | 0.71 | 3 | -5
C=Cc1ncc(OC)c2c1[nH]c1ccccc12 | 2 | 3 | 0.49* | . | 0
N=C(N)SCc1cn(-c2ccccc2)nc1-c1ccc(Br)cc1 | . | . | 0.069* | 8 | 7
C#CCNC(=O)C1=CC(C2CCCCC2)C(CCCO)C(OCC)O1 (stereo not drawn) | . | . | 0.66 | . | .
COC1C(OC(N)=O)C(O)C(Oc2ccc3c(O)c(NC(=O)c4ccc(O)c(CC=C(C)C)c4)c(=O)oc3c2C)OC1(C)C (stereo not drawn) | . | . | 0.38* | . | .
c1ccc(Nc2nc(NCc3ccco3)c3ccccc3n2)cc1 | 3 | 4 | 0.31* | 3 | 20
Clc1ccc(CON=Cc2cccs2)cc1 | . | . | 0.67 | . | .
O=[N+]([O-])c1ccc(C=NNC(=S)Nc2ccccc2C(F)(F)F)o1 | . | . | 0.49* | . | .
O=C(Nc1cccnc1)Nc1cc(Cl)cc(Cl)c1 | 4 | 4 | 0.5* | 10 | -11
CC(=O)NC(c1cc(F)c2cccnc2c1O)C1CC1 (stereo not drawn) | -2 | -4 | 0.68 | 0 | 16
CCOC(=O)c1c(-c2ccccc2)csc1NC(=O)CCN1C(=O)c2ccccc2C1=O | -1 | 5 | 0.72 | 3 | 1
CC1=NN(C(N)=S)C(=O)C1N=Nc1ccc(C)c(Br)c1 (stereo not drawn) | 13* | 7 | 0.62 | 3 | -18

Compound activity: PubChem BioAssay, several laboratories
